Records with an inconclusive call do not appear. A number with no mark means an inactive call. Active and inactive are the calls of the source. Calls follow the shape of the dose curve; as a rule, active = well fitted activation curve with a large enough effect; inconclusive = small, poorly fitted or top-dose-only effect; inactive = no such curve, though single readings can be large or run the other way.
Target: Cellular tumor antigen p53 (Homo sapiens) (UniProt P04637)
Assay: Primary qHTS for small molecule compounds that upregulate eGFP-tagged delta133p53alpha (in N-terminal) cells. (AID 2060322); also: nearly all actives have a fitted effect of over 75% in size;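 as to activation: cells pre-induced with doxycycline then dosed without doxycycline; series mostly up to about 56 µM; 0% = DMSO vehicle and 100% = reference activator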
Details: NCI-H358 eGFP-delta133p53alpha fluorescence, 24 h; activation: stronger effect = higher value
How it was run: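 NCI-H358 cells pre-induced 24 h with 10 ng/ml doxycycline for eGFP-delta133p53alpha, plated dox-free and exposed 24 h at 37C to titrated compounds. Fixed, Hoechst-stained; gated GFP peak intensity by laser scanning cytometry, normalized to DMSO (0%) and 57.5 uM 5-azacytidine (100%).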
Potency is read from the fitted curve at half-maximal effect.

Sequence of Cellular tumor antigen p53 (Homo sapiens) (P04637 whole entry, looked up): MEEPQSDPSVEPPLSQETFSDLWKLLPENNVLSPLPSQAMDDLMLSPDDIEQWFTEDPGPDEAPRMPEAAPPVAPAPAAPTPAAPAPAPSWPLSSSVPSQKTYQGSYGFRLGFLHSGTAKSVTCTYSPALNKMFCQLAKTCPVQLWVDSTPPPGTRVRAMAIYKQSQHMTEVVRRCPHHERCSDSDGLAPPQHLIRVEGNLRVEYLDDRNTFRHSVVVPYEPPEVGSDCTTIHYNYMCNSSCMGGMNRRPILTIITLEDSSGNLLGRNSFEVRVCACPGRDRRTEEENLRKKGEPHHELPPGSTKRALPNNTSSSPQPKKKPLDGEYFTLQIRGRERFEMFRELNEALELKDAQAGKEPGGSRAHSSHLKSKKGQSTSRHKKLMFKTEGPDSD

Which activation does the source give for `Nc1nc(N)c(-c2ccccc2)s1` here?
The activation was -14.1%.

How did the activation turn out when `OCCOCCN1CCN(C2=Nc3ccccc3Sc3ccccc32)CC1` was run?
The activation was 7.53%.

`CCOc1ccc(NC(C)=O)cc1` was tested. Which activation did it give?
Its activation is 7.53%.

Which activation does the source give for `CN1CCN(C2=Nc3ccccc3Sc3ccc(Cl)cc32)CC1` here?
The activation was 15.3%.

How did the Potency turn out when `Cc1c[nH]c(C=C2C(=O)Nc3ccccc32)c1CCC(=O)O` was run?
The Potency was 24.3 µM (active).

With `O=C(Nc1ccc(Cl)c(Cl)c1)C1CC1` as the compound, how does the activation read?
The activation was -7.53%.

How did the activation turn out when `Cc1cc(-n2nc3ccc(Cl)cc3n2)c(O)c(C(C)(C)C)c1` was run?
Its activation is 19.8%.

`CCOc1ccc(Cc2nccc3cc(OCC)c(OCC)cc23)cc1OCC` was tested. Which activation did it give?
The activation was -22.6%.

Which activation does the source give for `CC(C)N(CC[C@H](c1ccccc1)c1cc(CO)ccc1O)C(C)C` here?
The activation was 16.8%.

For `Nc1ccc2cc3ccc(N)cc3nc2c1`, which activation is on record?
Its activation is -35.1%.

For `CCCCC/C=C\C/C=C\CCCCCCCC(=O)NC(C)c1ccccc1` (configuration not stated), which activation is on record?
Its activation is 0%.

For `CCCCC1=NC2(CCCC2)C(=O)N1Cc1ccc(-c2ccccc2-c2nn[nH]n2)cc1`, which activation is on record?
Its activation is 6.69%.

With `CCCCCCCCCCCCCC(=O)OC(C)C` as the compound, how does the activation read?
The activation was 14.1%.

Which activation does the source give for `OCCCc1ccccc1` here?
The activation was -6.21%.

How did the activation turn out when `COc1cc(CNC(=O)CCCCC=CC(C)C)ccc1O` was run?
Its activation is -14.9%.

For `CC(C)[N+](C)(C)CC(O)COc1cccc2ccccc12` (configuration not stated), which activation is on record?
The activation was -17.5%.

`CCCCCCCCCCCCCCCCCCN(C)C` was tested. Which activation did it give?
The activation was -22.6%.
